Some test systems named below: HCT-15 colon; SNB-19 CNS; U251 CNS; PC-3 prostate; SK-MEL-5 melanoma; LOX IMVI melanoma; SK-MEL-28 melanoma; SK-MEL-2 melanoma; EKVX NSCLC; SN12C renal; UO-31 renal; TK-10 renal; ACHN renal; CAKI-1 renal; A498 renal; CCRF-CEM leukemia; MOLT-4 leukemia; SNB-75 CNS; UACC-62 melanoma.
Assay in all cases: NCI-60 one-dose screen, 48 h (100 = growth as untreated, 0 = no growth, -100 = all killed)
Holding throughout (conditions): 10 µM unless noted

Compounds without any hit were thinned out: in the full panel of roughly 83,000, 20% have a hit.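 48-hour exposure, single concentration, 96-well plates; percent growth endpoint where 0 means no net growth. Active: below 10.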 A number with no mark means an inactive call. The source made the active and inactive calls.

As for `Cc1ccc2c(c1)nc(C)n2-c1ncnc2c1CC(C)c1cc(O)ccc1N2C` (stereo not drawn), the growth in the assay with HCT-15 colon was 26.7%; with SNB-19 CNS it was 48.7%; with U251 CNS, 20%; with PC-3 prostate, 29.6%; in the assay on SK-MEL-5 melanoma, 23.7%; in the assay with LOX IMVI melanoma, 43%. The growth was 61.1% in the assay on SK-MEL-28 melanoma; 21.4% in the assay on SK-MEL-2 melanoma; 44.2% with EKVX NSCLC; 52.3% in the assay on SN12C renal; 47.9% with UO-31 renal; 56.1% in the assay with TK-10 renal. The growth was 49.5% in the assay on ACHN renal; 42.4% in the assay on CAKI-1 renal; 6.65% (active) with A498 renal; 9.39% (active) with CCRF-CEM leukemia; 13.4% with MOLT-4 leukemia.
In the case of `N#Cc1ccc(/C=C/c2cn(-c3ccccc3)nc2-c2cccc([N+](=O)[O-])c2)cc1`, the growth was 65.4% with HCT-15 colon; 27.3% in the assay on SNB-75 CNS; 21.6% in the assay on SNB-19 CNS; 46.7% in the assay with U251 CNS; 44.3% in the assay on PC-3 prostate; 72.7% with SK-MEL-5 melanoma. In addition, the growth is 77% in the assay with UACC-62 melanoma; 77.4% in the assay with LOX IMVI melanoma; 66.3% with SK-MEL-28 melanoma; 76.3% in the assay on SK-MEL-2 melanoma; 66.8% with EKVX NSCLC; 48.1% with SN12C renal. Also, the growth with UO-31 renal was 79.3%; with TK-10 renal, 76.9%; with ACHN renal, 32.7%; with CAKI-1 renal it was 71.1%; with A498 renal it was 97%; in the assay on CCRF-CEM leukemia, 88.3%. For the same molecule, the growth in the assay on MOLT-4 leukemia was 97.6%.
Turning to `CN(C)CCn1c(=O)c2ccccc2n2nc3ccccc3c12`, the growth was 84.1% in the assay on HCT-15 colon; 93.5% in the assay on SNB-75 CNS; 78.1% in the assay on SNB-19 CNS; 88.8% with U251 CNS; 99.3% with PC-3 prostate; 87.2% in the assay with SK-MEL-5 melanoma. In addition, the growth is 56.4% in the assay with LOX IMVI melanoma; 116% in the assay on SK-MEL-28 melanoma; 128% in the assay with SK-MEL-2 melanoma; 94.1% with EKVX NSCLC; 69.9% with SN12C renal; 52.9% in the assay with UO-31 renal. Moreover, the growth in the assay on TK-10 renal was 97.9%; with ACHN renal, 46.6%; in the assay with CAKI-1 renal, 77.6%; in the assay on A498 renal, 9.6% (active); with CCRF-CEM leukemia it was 81.8%; in the assay with MOLT-4 leukemia, 29.9%.
With `Cc1c(O)cc(-c2cnc(N/N=C/c3ccccc3)s2)c(O)c1C`, the growth was 79.1% in the assay on HCT-15 colon; 105% in the assay with SNB-19 CNS; 97.9% with U251 CNS; 69.7% with PC-3 prostate; 85.8% in the assay with SK-MEL-5 melanoma; 81.9% in the assay with UACC-62 melanoma. Besides, the growth in the assay with LOX IMVI melanoma was 79.9%; in the assay with SK-MEL-28 melanoma it was 92.2%; in the assay on SK-MEL-2 melanoma, 104%; with EKVX NSCLC, 87.2%; in the assay on SN12C renal, 95.6%; with UO-31 renal it was 79.9%. The growth with TK-10 renal was 129%; in the assay on ACHN renal it was 99.4%; in the assay on CAKI-1 renal it was 91.7%; in the assay with A498 renal it was -20.4% (active); with CCRF-CEM leukemia, 8.48% (active); with MOLT-4 leukemia, 9.73% (active).
In the case of `N=C(N)c1ccc(-c2ccc(-c3ccccc3)o2)o1`, the growth in the assay on HCT-15 colon is 13%; in the assay with SNB-75 CNS, 32.8%; in the assay with SNB-19 CNS it was 38.3%; in the assay on U251 CNS, 10.3%; in the assay on PC-3 prostate, 30.4%; in the assay on SK-MEL-5 melanoma it was 30.5%. Moreover, the growth in the assay with UACC-62 melanoma is 61.9%; in the assay with LOX IMVI melanoma, 14.3%; in the assay with SK-MEL-28 melanoma it was 69.1%; with SK-MEL-2 melanoma, 45.1%; in the assay on EKVX NSCLC, 51.9%; in the assay with SN12C renal, 39%. In addition, the growth in the assay with UO-31 renal is 41.9%; in the assay with TK-10 renal, 60.5%; in the assay with ACHN renal, 38.5%; in the assay on CAKI-1 renal it was 37.4%; with A498 renal it was 48.7%; in the assay with CCRF-CEM leukemia, 15.4%. Moreover, in the assay with MOLT-4 leukemia, the growth is 15.6%.
Take `[N-]=[N+]=NCC1OC(n2cnc3c(NC(=O)Nc4ccccc4)ncnc32)C2OC(=O)CC12` (stereo not drawn): the growth was 91.2% with HCT-15 colon; 93.7% with SNB-75 CNS; 106% with SNB-19 CNS; 110% with U251 CNS; 97.4% in the assay on PC-3 prostate; 106% in the assay on SK-MEL-5 melanoma. The growth with UACC-62 melanoma was 107%; in the assay on LOX IMVI melanoma it was 93.2%; with SK-MEL-28 melanoma, 118%; in the assay with SK-MEL-2 melanoma, 90.7%; in the assay on EKVX NSCLC, 104%; with SN12C renal, 118%. Also, the growth in the assay with UO-31 renal was 78.8%; in the assay on TK-10 renal, 101%; with ACHN renal, 101%; in the assay with CAKI-1 renal it was 101%; in the assay with A498 renal, 100%; in the assay with CCRF-CEM leukemia, 91.7%. Moreover, in the assay with MOLT-4 leukemia, the growth is 84.6%.
Consider `COc1cc(/C=N/NC(=O)c2ccc(-n3cc(-c4ccccc4)nn3)cc2)cc(OC)c1OC`, for which the growth in the assay on HCT-15 colon was 76.2%; with SNB-75 CNS it was 71.6%; with SNB-19 CNS, 58.9%; with U251 CNS, 48.4%; in the assay on PC-3 prostate it was 47.5%; in the assay with SK-MEL-5 melanoma, 57.2%. Besides, the growth in the assay with UACC-62 melanoma is 9.86% (active); in the assay on LOX IMVI melanoma, 36.3%; with SK-MEL-28 melanoma, 53.3%; in the assay with SK-MEL-2 melanoma, 98%; with EKVX NSCLC it was 91.1%; in the assay on SN12C renal, 80%. Also, the growth was 88.2% in the assay with UO-31 renal; 99.2% in the assay with TK-10 renal; 70.7% with ACHN renal; 65.3% with CAKI-1 renal; 71.1% with A498 renal; 55.1% with CCRF-CEM leukemia. Further, the growth in the assay with MOLT-4 leukemia is 78.3%.
Consider `O=C(/C=C/C12c3ccccc3C(c3ccccc31)C1C(=O)NC(=O)C12)c1ccco1` (stereo not drawn), for which the growth in the assay on HCT-15 colon is 21.7%; with SNB-75 CNS, -2.52% (active); in the assay with SNB-19 CNS, 30.9%; with U251 CNS, 15.9%; in the assay on PC-3 prostate, 31.9%; with SK-MEL-5 melanoma, 46%. Moreover, the growth is 30.8% with UACC-62 melanoma; 16.1% in the assay on LOX IMVI melanoma; 44.3% in the assay on SK-MEL-28 melanoma; 7.24% (active) with SK-MEL-2 melanoma; 55.6% in the assay on EKVX NSCLC; 22.6% with SN12C renal. Moreover, the growth with UO-31 renal was 42%; in the assay with TK-10 renal it was 33.6%; in the assay with ACHN renal, 45.6%; in the assay on CAKI-1 renal it was 48.1%; in the assay with A498 renal, 61.7%; in the assay on CCRF-CEM leukemia it was -5.48% (active). Besides, the growth with MOLT-4 leukemia is 6.25% (active).

Values taken from PubChem BioAssay (NCI).
